# ChEMBL document CHEMBL4513216, “Probing the Open Global Health Chemical Diversity Library for Multistage-Active Starting Points for Next-Generation Antimalarials” (ACS Infect Dis, 2020)
# The campaign covered roughly 69,000 compounds. About 8,600 (12%) showed an effect of 50% or more. The full list was thinned out, with strong results kept by preference.
# System: Plasmodium berghei
# Assay: Screen against P. berghei liver stage (PbLuc), transformed with Luciferase, at 10uM
# Type: functional, HepG2
# Conditions: tested at 10 uM
row,SMILES,INHIBITION [%]
1,Cc1cccc(C(C)CNC(=O)N2CCOCC3(CCOCC3)C2)c1 (stereo unspecified),-7.36
2,Cc1ncsc1CNc1cccc(OCCN2CCCC2)c1,48.5
3,N#Cc1cccnc1N1CCC(C2CCCCCN2C(N)=O)CC1 (stereo unspecified),-5.567
4,Cc1ccc(C2COCCN2C(=O)c2ccc(F)c(F)c2)o1 (stereo unspecified),44.9
5,O=C1CC(c2cccs2)Cc2[nH]c(=O)ccc21 (stereo unspecified),-32.1
6,Cc1cc(N2CCCN(C(=O)Cc3cccnc3)CC2)ccn1,58.6
7,CN(Cc1ccc(F)cc1)C(=O)CN1CCOC(Cn2cccn2)C1 (stereo unspecified),-4.16
8,COCC1CN(C(=O)COc2ccccc2)Cc2cn(C)nc21 (stereo unspecified),11.5
9,CCN(CC)c1ccc2ccc(C(=O)N(CCOC)CCOC)cn12,46.7
10,CC(C)(C)NC(=O)c1nn(C2CCS(=O)(=O)C2)c2c1CCCC2 (stereo unspecified),28.4
11,O=C(C1CCCO1)N1C[C@@H]2CCN(c3cnccn3)C[C@@H]2C1 (stereo partly specified),28.4
12,CCOCCCNS(=O)(=O)c1ccc2c(c1)NC(=O)C(C)O2 (stereo unspecified),2.55
13,Cc1nn(C)c(C)c1-c1ccnc(N(C)Cc2nc(C(C)C)no2)n1,68.2
14,CC(NC(=O)NCc1cccc(F)c1)(C(=O)O)c1ccco1 (stereo unspecified),4.52
15,CCn1nc(C)c(CCN2CC3(CCOC3)CCC2=O)c1C (stereo unspecified),56.6
16,Cc1cc(N)nc(SC2CCCN(Cc3ccccc3)C2=O)n1 (stereo unspecified),26.8
17,COc1ccccc1C(=O)Nc1ccc(OC2CCN(C)CC2)cc1,-25.6
18,COCC(=O)NCc1cc(=O)n2c(n1)CN(Cc1ccoc1)CCC2,36.9
19,Cc1nnc(NC(=O)c2c3c(nn2C2CCS(=O)(=O)C2)CCC3)s1 (stereo unspecified),-90.8
20,COc1coc(CN2CCCC(CCc3c(F)cccc3F)C2)cc1=O (stereo unspecified),56.3
21,CCc1ccsc1C(=O)N1CCCN(Cc2cnn(CC)c2)CC1,58.5
22,CC(=O)Nc1ccc(C(=O)NCCCn2cccc2)cc1,18.7
23,COCc1cc(N2CCOCC2)n2nccc2n1,-11.9

row,SMILES,INHIBITION [%]
1,CN1CCN(S(=O)(=O)c2cccc(C#N)c2)c2ccc(F)cc21,62.4
2,COC(=O)c1ccc(N2CCN(C(=O)c3cnn(C)c3)C(C)C2)cc1 (stereo unspecified),63.6
3,COc1ccc(NC(=O)c2cccc(CN3CCCC3C)c2)cc1OC (stereo unspecified),42.6
4,Cc1cc(-c2cnc(N3CCNC(=O)C3)nc2-c2ccoc2C)on1,14.7
5,Cc1cc(C)c(S(=O)(=O)Nc2ccccc2CC(F)(F)F)cc1C(=O)O,15.9
6,COc1cccc(CC(=O)NC2CCCc3cn[nH]c32)c1 (stereo unspecified),33.4
7,c1ccc(COC[C@]23COC[C@H]2CN(c2ncccn2)C3)nc1,53
8,O=C([C@H]1COC[C@H]2CN(c3ncc(F)cn3)C[C@H]21)N1CCOCC1,-0.554
9,CNc1cccc(C2CCCN(C(C)=O)C2)n1 (stereo unspecified),-1.58
10,COCCN1C2(CCN(Cc3nccs3)C2)c2ccccc2S1(=O)=O (stereo unspecified),14.8
11,O=S(=O)(Cc1ccccc1)NCc1nnc2n1CCC2,-12.4
12,O=C(CN1CCCCCC1)N1CCc2nnc(C3CCCNC3)n2CC1 (stereo unspecified),30.4
13,CC(=O)c1c(F)cccc1NCC(O)c1ccc(F)c(F)c1 (stereo unspecified),15.7
14,O=C(NCCn1nc2ccccn2c1=O)c1sccc1-c1ccccc1,-20.53
15,CN(Cc1ccc(F)cc1)S(=O)(=O)N1CCOCC1,-8.005
16,CC1CN(C)CCN1C(=O)c1ccc(-n2cnnc2)cc1 (stereo unspecified),66.1
17,Cc1nn(C)c(C)c1C1COCCN1C(=O)CSC(C)(C)C (stereo unspecified),37.6
18,NC(=O)CC1c2cccnc2C(=O)N1Cc1ccccc1 (stereo unspecified),-16.4
19,CCc1nnc2n1CC(CNCc1nc(C)c(C)o1)CC2 (stereo unspecified),-8.22
20,c1ccn(Cc2nnc3n2CCCN(Cc2ccoc2)C3)c1,-13.1
21,CCOc1c(F)cccc1C(=O)N(C)CCc1ccccn1,24.7
22,Cc1nc2[nH]cnc(Nc3cc(C)n(C)n3)c-2n1,-6.42
23,O=C(NC1CCCN(c2ncccn2)C1)c1ccoc1 (stereo unspecified),-6.32

row,SMILES,INHIBITION [%]
1,COc1nc2ccn(CCNc3cc(C)ccn3)c(=O)c2cc1C#N,58.3
2,Clc1ccc(Cc2nc(CNCCn3cccn3)cs2)cc1,16.6
3,O=C(NC1CCCCC1)NC1CCCc2c1cnn2CCO (stereo unspecified),-9.93
4,Cc1nc(N2CCC3(CCOC3)C2)c2cc[nH]c2n1 (stereo unspecified),71.1
5,COCCCN1C(=O)CC[C@H]2CN(c3nc4ccccc4s3)CC[C@H]21,41.2
6,COc1ncc(CN2C[C@@H]3CC[C@@](O)(c4ccc(C)cn4)[C@@H]3C2)cn1,41.2
7,CCc1nc2n(n1)CC(NCc1nnc(C(C)C)o1)CC2 (stereo unspecified),60.2
8,CCO[C@@H]1CCN(C(=O)c2ccc[nH]2)[C@@H]1Cc1cccnc1,36.9
9,CN(C)C(=O)N1CCN(c2cc(N3CCCC3CO)ncn2)CC1 (stereo unspecified),-3.68
10,Cc1ncc(CN2CCCC(c3nc4ccccc4n3C(C)C)C2)s1 (stereo unspecified),-21.4
11,CC(C)NC(=O)N1CCCC2(CCN(c3ccccc3)C2=O)C1 (stereo unspecified),-20.8
12,CN(C)C1CCC2(CCN(Cc3nccn3C)CC2)c2ccccc21 (stereo unspecified),66.3
13,CC(C)n1cc(N2CC(C(=O)N3CCC(C(N)=O)CC3)CC2=O)cn1 (stereo unspecified),-23.5
14,CC(O)CNc1c(NCc2ccco2)c(=O)c1=O (stereo unspecified),18.2
15,O=C1CC(c2cccnc2)C2(CCN(C(=O)c3ccncc3)CC2)N1 (stereo unspecified),33.5
16,Cc1cnn(CC(C)Nc2nc3ccccc3o2)c1 (stereo unspecified),21.8
17,Cc1cc(-c2cnn(CCNC(=O)C3CC3)c2C2CC2)on1,59.7
18,Cc1ccccc1C(NC(=O)NCC1(O)CCC1)C1CC1 (stereo unspecified),-15.9
19,CCC(CNC(=O)c1ccccn1)N1CCc2ccccc2C1 (stereo unspecified),40.5
20,Cc1ccc(NC2CCCN(Cc3ccc(Cl)cc3)C2)nn1 (stereo unspecified),-20
21,CN1CCCN(c2cnn(Cc3ccc(C(C)(C)C)cc3)c(=O)c2)CC1,15.7
22,O=C1CC(c2cccs2)Cc2nc(O)c(C(=O)N3CCCC3)cc21 (stereo unspecified),-60.7
23,CC(C)N1CCC2(C=C(C(=O)NC3CC3)c3ccccc32)CC1,-24.5

row,SMILES,INHIBITION [%]
1,Cc1cc(C(=O)Nc2ccc3c(c2)N(C)CCN(C)C3)on1,44.2
2,c1cc(-c2nnc([C@H]3CCN(C4CCOCC4)C3)o2)ccn1,54
3,C[C@@H]1CN(C2CCN(c3ccccc3F)CC2)CC[C@]1(C)O,7.31
4,CC(NC(=O)Cc1cccs1)c1nnc2n1CCC2 (stereo unspecified),-12.2
5,O=C(CC1CC1)N1CC[C@@H]2[C@H](CC1)N(Cc1cccnc1)CCS2(=O)=O,-35
6,CNc1cc(N2CCCC2CNCc2csc(C)n2)ncn1 (stereo unspecified),29.425
7,O=C(COCC1CCCCO1)N1CCN(Cc2ccccc2F)C(=O)C1 (stereo unspecified),45.6
8,CN(C)CCN1C(=O)CCCC12CCCN(C(=O)c1cc[nH]n1)C2 (stereo unspecified),34.5
9,Cc1nc(-c2cccnc2)ncc1C(=O)N1CCC(C(C)N(C)C)CC1 (stereo unspecified),70.4
10,Cc1cc2nc(SCC(=O)N3CCCC3)n(-c3ccccc3)c(=O)c2[nH]1,16.6
11,CCCNc1nnc(S(=O)(=O)CCOCC)s1,5.05
12,CN(C)S(=O)(=O)c1csc(C(=O)N2CCSCC2)c1,65.6
13,Cc1ncc(C(=O)N2CC(C(=O)N3CCCCCC3)C2)c(C)n1,27.7045
14,Cc1ccc(C)c2c(C)c(C(=O)NCCCn3cnnc3)[nH]c12,-56.7
15,CCOC(=O)C1=NOC(Cc2cc(OC)c3c(c2)OCO3)C1 (stereo unspecified),60
16,CC(C)NC(=O)N1CCCC2(CCN(c3ccsc3)C2=O)C1 (stereo unspecified),-4.82
17,Cn1ccc(C(=O)NCc2ccc(N3CCCCC3)nc2)cc1=O,46.2
18,Cc1nc(CN2CCO[C@@H]3CN(C(=O)CC4CC4)C[C@@H]3C2)cs1,9.63
19,c1cnc(NCc2nnn3c2CN(Cc2ccsc2)CCC3)nc1,39.8
20,CN1CC(C(=O)NCCc2ccc(F)c(Br)c2)CC1=O (stereo unspecified),-50.6
21,CCn1c(Cn2cncn2)nnc1C1CCN(Cc2ccncc2)CC1,-22.1
22,CC(C)NC(=O)N(Cc1cc(O)nc2ccccc12)C(C)C,-10.3
23,c1cncc(COCC2CC[C@H]3[C@H](CCN3CC3CCOCC3)O2)c1 (stereo partly specified),78.8

row,SMILES,INHIBITION [%]
1,COc1ccc(C(C)NC(=O)c2nn(C)c(C)c2Br)cc1 (stereo unspecified),30.2
2,Cn1ncc2c(NCC3CCS(=O)(=O)C3)nc(C3CCCC3)nc21 (stereo unspecified),15.1
3,COCc1nc(CNc2cc(C)nc(-c3ccccc3)n2)no1,-7.81
4,CC(C)C(=O)NC1COC2(CCN(Cc3cccnc3)CC2)C1 (stereo unspecified),16.1
5,COc1cccc(C(=O)N2CCN(C(=O)CCCn3ccnc3)CC2)c1,40.9
6,CCCOCC1CCN(C(=O)c2cnc(-c3cccnc3)nc2O)C1 (stereo unspecified),-27.3
7,CCc1ccccc1OC1CN(C(=O)c2ccnc(OC)c2)C1,61.1
8,CCc1ccsc1C(=O)NCCn1nc2ccccn2c1=O,14.4
9,Cc1ccc(CN2CCN(c3nc4c(s3)c(C)nn4C)C(C)C2=O)cc1 (stereo unspecified),78
10,CCC(Nc1nc(CCN)nc2ccccc12)c1cc(C)ccn1 (stereo unspecified),-1.25
11,Cc1nnc2ccc(OCCNS(C)(=O)=O)nn12,5.91
12,Cc1oncc1C(=O)N1CCC2(CCN(Cc3ccccn3)C2=O)C1 (stereo unspecified),25.1
13,c1ccc(-c2nccc(N3CCc4c(ncn4C4CC4)C3)n2)cc1,40.9
14,COc1cc(C(=O)NCc2cc(N3CCOCC3)ncn2)ccn1,63.7
15,CC(=O)N1CC(C)CN(C(=O)c2cscn2)c2ccccc21 (stereo unspecified),-5.26
16,Cc1csc(CCNC(=O)Nc2cc(C(F)(F)F)c[nH]c2=O)n1,22
17,CC(CO)CN(Cc1ccccc1)C(=O)c1csc(CN(C)C)n1 (stereo unspecified),13.7
18,Cc1cccc(-c2nc(C)nn2CC(=O)NC(C)C2CC2)c1 (stereo unspecified),33.3
19,CC(C)N(C)S(=O)(=O)c1ccc2c(c1)CCN(C(=O)c1cccnn1)C2,23.2
